# Structures can show the parent of a compound that is named as a salt. Unmarked numbers belong to inactive results.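 Rule for the calls: active = AUC significantly below DMSO controls by Student t-fit with adjusted P under 0.01; inactive = not significantly reduced.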
# Tested on: Haemophilus parainfluenzae
# Experiment: growth AUC normalised to DMSO control (fraction of control); higher = less growth inhibition, active = hit call of the paper
# Details: 20 µM
# In short: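 Hemin and NAD were added to the medium for Haemophilus parainfluenzae. All pathogens, after two anaerobic passages, were inoculated at a starting OD578 of 0.01 into pre-reduced mGAM plates with 20 μM compound and 1% DMSO under breathable seals, and OD578 was read hourly for 24 h in three biological replicates. AUC of each growth curve was obtained with the trapezoidal rule up to the exponential-to-stationary transition and normalised to DMSO controls from the same plate.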
row,SMILES,growth AUC normalised to DMSO control
1,N=C(N)NCC1COC2(CCCCC2)O1 (stereo not drawn) [Guanadrel sulfate],0.967
2,CCCN(CCC)CCc1cccc2c1CC(=O)N2 [Ropinirole hydrochloride],1
3,CCCCc1oc2ccccc2c1C(=O)c1cc(I)c(OCCN(CC)CC)c(I)c1 [Amiodarone hydrochloride],0.96
4,CC/C(=C(\c1ccccc1)c1ccc(OCCN(C)C)cc1)c1ccccc1 [Tamoxifen citrate],0.997
5,CC(C(=O)O)c1ccc2c(c1)Cc1cccnc1O2 (stereo not drawn) [Pranoprofen],0.985
6,O=C1O[C@H]([C@@H](O)CO)C(O)=C1O [Ascorbic acid],1.06
7,NNc1nncc2ccccc12 [Hydralazine hydrochloride],1.03
8,CC(C)C(=O)c1c(C(C)C)nn2ccccc12 [Ibudilast],0.811
9,CCCCC(CC)CNC(=N)NC(=N)NCCCCCCNC(=N)NC(=N)NCC(CC)CCCC (stereo not drawn) [Alexidine dihydrochloride],0.861
10,CCC[C@@H]1C[C@@H](C(=O)N[C@@H]([C@H]2O[C@H](SC)[C@H](O)[C@@H](O)[C@H]2O)[C@H](C)Cl)N(C)C1 [Clindamycin hydrochloride],0.0463 (active)
11,Cc1c(C)c2c(c(C)c1O)CCC(C)(COc1ccc(CC3SC(=O)NC3=O)cc1)O2 (stereo not drawn) [Troglitazone],0.984
12,CCCCCCCCCCCCCCCC[N+](C)(C)CCN(Cc1ccc(OC)cc1)c1ncccn1 [Thonzonium bromide],0.978
13,Cn1c(=O)c2c(ncn2CC(=O)O)n(C)c1=O [Acefylline],0.969
14,CN1CCN(c2c(F)cc3c(=O)c(C(=O)O)cn4c3c2SCC4)CC1 [Rufloxacin],0.0692 (active)
15,C[N+]1(CCCCC[N+]2(C)CCCC2)CCCC1 [Pentolinium bitartrate],0.96
16,CC1(C)OC(=O)NC1=O [Dimethadione],1
17,CC(=C(CCO)SSCC1CCCO1)N(C=O)Cc1cnc(C)nc1N (stereo in doubt) [Fursultiamine hydrochloride],0.986
18,O=C1CCc2ccc(OCCCCN3CCN(c4cccc(Cl)c4Cl)CC3)cc2N1 [Aripiprazole],0.994
19,CN1CC2c3ccccc3Oc3ccc(Cl)cc3C2C1 (stereo not drawn) [Asenapine maleate],0.851 (active)
20,C#CCN(C)CCCOc1ccc(Cl)cc1Cl [Clorgyline hydrochloride],0.943
21,Nc1nc(F)nc2c1ncn2[C@@H]1O[C@H](CO)[C@@H](O)[C@@H]1O [Fludarabine],1.01
22,CN(C)CCCN1c2ccccc2Sc2ccc(Cl)cc21 [Chlorpromazine hydrochloride],0.981
23,CNCCC=C1c2ccccc2CCc2ccccc21 [Nortriptyline hydrochloride],0.966
24,Cn1ccnc1S [Methimazole],1.02
25,C=C1c2cccc(O)c2C(O)=C2C(=O)[C@]3(O)C(O)=C(C(N)=O)C(=O)[C@@H](N(C)C)[C@@H]3[C@@H](O)[C@H]12 [Methacycline hydrochloride],0.0347 (active)
26,CC[C@H]1OC(=O)[C@H](C)[C@@H](O[C@H]2C[C@@](C)(OC)[C@@H](O)[C@H](C)O2)[C@H](C)[C@@H](O[C@@H]2O[C@H](C)C[C@H](N(C)C)[C@H]2O)[C@](C)(OC)C[C@@H](C)C(=O)[C@H](C)[C@@H](O)[C@]1(C)O [Clarithromycin],0.0384 (active)
27,Cc1ccccc1OCC(O)CO (stereo not drawn) [Mephenesin],0.93
28,CN(Cc1cnc2nc(N)nc(N)c2n1)c1ccc(C(=O)N[C@@H](CCC(=O)O)C(=O)O)cc1 [Amethopterin],0.0201 (active)
